Assay results from PMC5540273 (PLoS ONE, 2017).

Key:
Settings in all cases: concentration: 1 μM, replicates: in singlicate; n = 1
[1] = system: TYK2(JH2domain-pseudokinase)
TYRO3 = system: TYRO3
ULK1 = system: ULK1
ULK2 = system: ULK2
ULK3 = system: ULK3
VEGFR2 = system: T1, VEGFR2
T1 construct: gene KDR

VPS34 = system: T2, VPS34
T2 construct: gene PIK3C3

VRK2 = system: VRK2
WEE1 = system: WEE1
WEE2 = system: WEE2
WNK1 = system: WNK1
WNK2 = system: WNK2
WNK3 = system: WNK3
WNK4 = system: WNK4
YANK1 = system: T3, YANK1
T3 construct: gene STK32A

YANK2 = system: T4, YANK2
T4 construct: gene STK32B

YANK3 = system: T5, YANK3
T5 construct: gene STK32C

YES = system: T6, YES
T6 construct: gene YES1

YSK1 = system: T7, YSK1
T7 construct: gene STK25

YSK4 = system: T8, YSK4
T8 construct: gene MAP3K19
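Also: KINOMEscan kinase panel screen.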

| SMILES | %Inh [1] [%] | %Inh (TYRO3) [%] | %Inh (ULK1) [%] | %Inh (ULK2) [%] | %Inh (ULK3) [%] | %Inh (VEGFR2) [%] | %Inh (VPS34) [%] | %Inh (VRK2) [%] | %Inh (WEE1) [%] | %Inh (WEE2) [%] | %Inh (WNK1) [%] | %Inh (WNK2) [%] | %Inh (WNK3) [%] | %Inh (WNK4) [%] | %Inh (YANK1) [%] | %Inh (YANK2) [%] | %Inh (YANK3) [%] | %Inh (YES) [%] | %Inh (YSK1) [%] | %Inh (YSK4) [%] |
| --- | --- | --- | --- | --- | --- | --- | --- | --- | --- | --- | --- | --- | --- | --- | --- | --- | --- | --- | --- | --- |
| COc1ccc(Nc2nccc(N3CCC(NC(=O)Nc4cccc(OC)c4)C3)n2)cc1 (centres unmarked) [GSK1379742] | 5 | 0 | 0 | 0 | 17 | 17 | 16 | 0 | 52 | 13 | 0 | 18 | 19 | 0 | 10 | 0 | 0 | 0 | 0 | 23 |
| Cc1ccc(S(=O)(=O)Nc2ccc(Nc3nccc(Nc4cccc5[nH]ncc45)n3)cc2)cc1 [GSK581271] | 93.6 | 0 | 19 | 0 | 38 | 0 | 60 | 0 | 6 | 8 | 4 | 0 | 26 | 16 | 0 | 0 | 3 | 30 | 13 | 67 |
| COc1cccc(C(=O)Nc2cccc(Oc3ccc4nc(NC(=O)C5CC5)cn4n3)c2)c1 | 0 | 47 | 0 | 0 | 11 | 99.9 | 22 | 0 | 0 | 20 | 0 | 0 | 0 | 0 | 0 | 0 | 0 | 92.7 | 0 | 100 |
| O=C(NC1CCN(c2ccnc(Nc3ccc(F)cc3)n2)C1)c1cc2ccccc2s1 (centres unmarked) [GSK1379716] | 31 | 0 | 0 | 1 | 32 | 0 | 38 | 0 | 50 | 0 | 20 | 22 | 33 | 46 | 0 | 20 | 29 | 20 | 19 | 14 |
| CSc1cccc2c(-c3ccncn3)c(-c3ccc(F)cc3)nn12 [GW514786] | 24 | 0 | 0 | 0 | 3 | 0 | 14 | 23 | 6 | 1 | 0 | 1 | 22 | 24 | 23 | 24 | 2 | 4 | 0 | 0 |
| CC(C)(C)c1ccc2nccc(Nc3cccc(O)c3)c2c1 [GW856795] | 32 | 0 | 0 | 19 | 0 | 50 | 52 | 100 | 0 | 13 | 0 | 0 | 40 | 0 | 0 | 0 | 0 | 5 | 0 | 0 |
| Nc1ncc(-c2ccc3nccc(-c4ccncc4)c3c2)cc1S(=O)(=O)N1CCOCC1 [GSK1627798] | 21 | 0 | 0 | 0 | 6 | 0 | 93.3 | 0 | 0 | 3 | 0 | 0 | 4 | 9 | 4 | 0 | 22 | 0 | 0 | 88 |
| COc1cc(Nc2nccc(N3CCC(NC(=O)c4cc5ccccc5s4)C3)n2)cc(OC)c1OC (centres unmarked) [GSK1379760] | 6 | 0 | 1 | 0 | 64 | 0 | 33 | 20 | 8 | 0 | 0 | 0 | 30 | 11 | 13 | 11 | 0 | 8 | 17 | 0 |
| CCn1c(-c2nonc2N)nc2c(C#CC(C)(C)O)ncc(OCCCCN)c21.O=C(O)C(F)(F)F.O=C(O)C(F)(F)F [GSK507274] | 29 | 2 | 54 | 32 | 12 | 0 | 34 | 0 | 10 | 14 | 19 | 0 | 21 | 3 | 31 | 0 | 24 | 16 | 0 | 99.4 |
| O=C(Nc1cccc(-c2nn3ncccc3c2-c2ccnc(Nc3ccccc3)n2)c1)c1c(F)cccc1F [GSK198271] | 0 | 100 | 22 | 0 | 6 | 80 | 0 | 0 | 40 | 0 | 2 | 60 | 0 | 0 | 63 | 38 | 18 | 99.5 | 20 | 18 |
